High-throughput results as filed in PubChem BioAssay.
MARV entry inh – Marburg virus entry inhibition | Potency, µM (doses to about 37.8 µM), usual class: inhibitors | Marburg virus pseudotyped entry inhibition, cell reporter | 1.8% of 300,000 active; calls by dose curve; tested in HEK293 cells
FMDV antiviral – antivirals against foot and mouth disease virus; FMDV antiviral cell-based qHTS; Potency, µM (doses to about 57.9 µM), actives largely listed as inhibitors; 1.2% of 410,000 active; AID 1159524; calls by dose curve; tested in HEK293T cells; further: read-out not given here; nearly all actives have a fitted effect of over 45% in size
HCV inhibitor – HCV inhibition; 3.4% of 340,000 active; Huh7.5.1 HCVcc-Cre infection, luciferase reporter, 44 h; Potency, µM (titrated, usually from 41.8 µM), actives largely listed as inhibitors; active means well fitted inhibition curve with a large enough effect; inconclusive means small, poorly fitted or top-dose-only effect, or another doubt; inactive means no such curve, though single readings can be large or run the other way
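Luciferase read-out (15 sec integration) after a 15 min room-temperature substrate step quantifies HCVcc-Cre infection. Cells, 1,000 per well, had compound added 4 h post-plating, then virus at ~0.5 moi, and were cultured 44 h.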
Lassa entry inh – inhibitors of Lassa virus binding or cell entry; Lassa virus pseudotype entry inhibition, cell reporter; Potency, µM (top dose mostly 37.9 µM), hits mostly inhibitors; 1.2% of 300,000 active; calls by dose curve; tested in HEK293 cells; further: nearly all actives have a fitted effect of over 50% in size
Shiga toxin inh – blocks Shiga toxin action in Vero cells. AID 2315. inhibition, % at 38.7 µM. Vero cells, Shiga toxin protein synthesis inhibition reporter. 9.2% of 290,000 active; in the data active means inhibition mostly above about 28%, no sharp cut-off; inactive means mostly below about 43%
CHX counter – counter-screen for Shiga toxin inhibitors: cycloheximide protein synthesis inhibition | cell reporter, cycloheximide protein synthesis inhibition counterscreen | 12% of 300,000 active | max response, %; in the data active means max response mostly above about 13%, no sharp cut-off; inactive means mostly below about 14%; further: read at 38.3 µM for the half of the compounds with a filed dose
Large screens that a line does not name were inactive. This is a sample that favours compounds with a hit; in the whole collection about 13% have one here.

COc1ccccc1C1OC2=C(Nc3ccc([N+](=O)[O-])cc3N2)C1=O (stereo unspecified)	HCV inhibitor inconclusive (no result: MARV entry inh, Lassa entry inh)
Cc1cc(N2CCOCC2)nc2ccc(NC(=O)CCC(=O)N3CCN(c4ccc(F)cc4)CC3)cc12	HCV inhibitor inconclusive
CCOC(=O)/C(=C\c1ccccc1)C(=O)c1cc(C(C)=O)c(Nc2ccccc2)s1	MARV entry inh inconclusive, FMDV antiviral 14.1µM, HCV inhibitor 7.08µM, Lassa entry inh inconclusive
COc1ccccc1N1CCN(Cc2nc(-c3ccc(F)cc3)oc2C)CC1	FMDV antiviral inconclusive, HCV inhibitor 22µM (no result: MARV entry inh, Lassa entry inh)
COc1ccc(CN=C2NN=C(c3ccc(Cl)cc3)CS2)cc1	Shiga toxin inh 52, CHX counter 21
CCC(=O)N1CCc2cc(S(=O)(=O)NC(Cc3ccccc3)C(=O)Nc3nccs3)ccc21 (stereo unspecified)	none
CCN(CC(=O)NCc1cccs1)C(=O)c1cccc(S(=O)(=O)Nc2ccc(OC)cc2)c1	MARV entry inh inconclusive, HCV inhibitor inconclusive (no result: Shiga toxin inh, CHX counter)
CCOc1ccc(NC(=S)N2CCC(c3ccc(C)cc3)C2)cc1 (stereo unspecified)	none (no result: MARV entry inh, Lassa entry inh)
Cc1ccccc1C(=O)N1CCC(C(=O)Nc2ccc(S(=O)(=O)N3CCCCC3)cc2)CC1	FMDV antiviral inconclusive, HCV inhibitor 13µM, Lassa entry inh inconclusive
Cc1ccc(C(=O)NCc2ccccc2)cc1Br	HCV inhibitor inconclusive, CHX counter 17
O=C(N/N=C/c1ccc(Cl)cc1Cl)c1ccc2nc[nH]c2c1	Shiga toxin inh 53, CHX counter 24 (no result: MARV entry inh, Lassa entry inh)
CC(=O)Oc1ccc(-c2nc3ccccc3c(=O)o2)cc1	none (no result: MARV entry inh, Lassa entry inh)
Cc1cccc(-n2ncc3c(N4CC(C)CC(C)C4)ncnc32)c1 (stereo unspecified)	HCV inhibitor inconclusive, Shiga toxin inh 80, CHX counter 39 (no result: MARV entry inh, Lassa entry inh)
Cc1nnc(SCC(=O)N(C)C2CCCCC2)s1	MARV entry inh inconclusive, Lassa entry inh inconclusive, CHX counter 11
O=C(N/N=C/c1c[nH]c2ccccc12)c1cc(-c2ccccc2)n[nH]1	HCV inhibitor inconclusive
CN1CCN(C(=O)/C=C/c2ccc3c(c2)OCO3)CC1	CHX counter 26
Cc1ccc(SCc2c(C#N)c3ccccc3n2C)cc1	MARV entry inh inconclusive
COc1cc(NC(=S)NCC2CCCO2)c(OC)cc1Cl (stereo unspecified)	HCV inhibitor inconclusive (no result: MARV entry inh, Lassa entry inh)
Nc1cc(Cl)cc2c1-c1ccc(Cl)cc1C2O (stereo unspecified)	HCV inhibitor inconclusive (no result: Shiga toxin inh, CHX counter)
CSc1nc2c(c(=O)[nH]c(=O)n2C)n1Cc1ccc(Cl)cc1	HCV inhibitor 25µM (no result: Shiga toxin inh)
CNCC[C@H](Oc1ccccc1OC)c1ccccc1	MARV entry inh 18.3µM (no result: HCV inhibitor, Lassa entry inh, Shiga toxin inh, CHX counter)
O=[N+]([O-])c1cccnc1NCCNc1ncc(C(F)(F)F)cc1Cl	Shiga toxin inh 77, CHX counter 39
CCOc1ccc2nc(SCC(=O)c3cccs3)sc2c1	MARV entry inh inconclusive, Lassa entry inh inconclusive, Shiga toxin inh 139.3, CHX counter 41.8
O=C(CCNS(=O)(=O)c1ccc(Cl)cc1)NCc1ccccn1	none
COc1ccc(C2=NOC(C(=O)Nc3ccc4c(c3)OCO4)C2)cc1OC (stereo unspecified)	Shiga toxin inh 89, CHX counter 28
Cc1cc2c(cc1C)-n1nnnc1C(N1CCN(c3ccccc3F)CC1)C(=O)N2 (stereo unspecified)	none (no result: MARV entry inh, HCV inhibitor, Lassa entry inh, Shiga toxin inh, CHX counter)
COc1ccccc1CNC(=O)c1cnn(-c2ccc(F)cc2F)c1C1CCN(C(=O)OC(C)(C)C)CC1	Lassa entry inh inconclusive (no result: MARV entry inh, HCV inhibitor, Shiga toxin inh, CHX counter)
Cc1ccc2c(c1)COc1c3ccc(C(=O)N4CCOCC4)cc3nn1-2	Shiga toxin inh 95.8, CHX counter 54.7 (no result: MARV entry inh, Lassa entry inh)
CCn1c(=O)n(CC)c2cc(S(=O)(=O)N3CCC(c4ccccc4)CC3)ccc21	FMDV antiviral inconclusive, HCV inhibitor inconclusive, Lassa entry inh inconclusive
Cc1cccc(N2CCN(C(=O)CN3C(=O)C4CC=CCC4C3=O)CC2)c1C (stereo unspecified)	Shiga toxin inh 76
O=c1oc(Nc2cccc(F)c2)nc2ccccc12	Shiga toxin inh 105, CHX counter 18
CCOC(=O)C1(C)CCN1C(=O)c1cccs1 (stereo unspecified)	none (no result: MARV entry inh, HCV inhibitor, Lassa entry inh, Shiga toxin inh, CHX counter)
CC(NC(=O)c1ccco1)c1nnc2n1CCN(Cc1cccc(Cl)c1)CC2 (stereo unspecified)	none (no result: MARV entry inh, HCV inhibitor, Lassa entry inh, Shiga toxin inh, CHX counter)
CCn1c(C(=O)NCc2ccc(F)cc2)cc2oc3ccccc3c21	MARV entry inh 3.5µM, Lassa entry inh inconclusive (no result: HCV inhibitor, Shiga toxin inh, CHX counter)
Cc1ccc(S(=O)(=O)C/N=C(/NC(=S)N(c2ccccc2)c2ccccc2)c2ccccc2)cc1	MARV entry inh inconclusive, Shiga toxin inh 49.5, CHX counter 21.5 (no result: FMDV antiviral)
CC(C)Oc1ccc(C(=O)Nc2ccc([N+](=O)[O-])cc2)cc1	Shiga toxin inh 118.6, CHX counter 36.9 (no result: MARV entry inh, Lassa entry inh)
Cc1[nH]c2ccc(C(=O)NCc3ccccn3)cc2c1C	Shiga toxin inh 55, CHX counter 29 (no result: MARV entry inh, Lassa entry inh)
CC(C)c1ccc(NC(=S)NN2C(C)CCCC2C)cc1 (stereo unspecified)	MARV entry inh inconclusive
